# Source: PubChem
# ELG1 DNA repair – ELG1-dependent DNA repair inhibition; HEK293T ELG1-luciferase reporter, luminescence, 16 h; DNA damage induced by 5-fluorouridine; Potency, µM (highest dose often 46.1 µM), for the others: at the highest dose activity change, negative = inhibition, usual class: inhibitors; hit rate 2.3% among 330,000; further: on the % scale 0 is the no-effect control and ±100 the full control effect; nearly all actives have a fitted effect of over 55% in size
#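 In this reporter screen, reduction of luminescence relative to DMSO vehicle indicated activity. Compounds and 5-fluorouridine were added together to 2,000 cells per well, incubated for 16 hr at 37 °C, then developed with ONE-Glo.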
# SMN2 splice up – increases expression of the SMN2 splice variant; AID 1458; HEK293 SMN2-luciferase splicing reporter, luminescence, 30-36 h; Potency, µM (titrated, usually from 46.1 µM), inactives show at the highest dose activity change, positive = activation, usual class: activators; hit rate 2.8% among 210,000; further: % of control where 0% means no effect; nearly all actives have a fitted effect of over 55% in size
#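 qHTS luciferase splicing reporter: luminescence rises when SMN2 exon 7 is included in transfected HEK293 cells. Compound exposure lasted 30-36 h at 37C, with 4.5 mM final sodium butyrate as control, followed by a ONE-Glo read.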
# FLuc modulator – counter-screen for miR-21 project: firefly luciferase inhibitors or activators; P08659; purified FLuc, Km substrates, luminescence inhibition; Potency, µM (titrated, usually from 57.5 µM), inactives show top-dose activity change, negative = inhibition, actives largely listed as inhibitors; hit rate 6.9% among 360,000; AID 588342;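 further: plate controls were vehicle for no effect and reference inhibitor for full effect; nearly all actives have a fitted effect of over 55% in size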
# Target sequence (P08659 whole entry, looked up): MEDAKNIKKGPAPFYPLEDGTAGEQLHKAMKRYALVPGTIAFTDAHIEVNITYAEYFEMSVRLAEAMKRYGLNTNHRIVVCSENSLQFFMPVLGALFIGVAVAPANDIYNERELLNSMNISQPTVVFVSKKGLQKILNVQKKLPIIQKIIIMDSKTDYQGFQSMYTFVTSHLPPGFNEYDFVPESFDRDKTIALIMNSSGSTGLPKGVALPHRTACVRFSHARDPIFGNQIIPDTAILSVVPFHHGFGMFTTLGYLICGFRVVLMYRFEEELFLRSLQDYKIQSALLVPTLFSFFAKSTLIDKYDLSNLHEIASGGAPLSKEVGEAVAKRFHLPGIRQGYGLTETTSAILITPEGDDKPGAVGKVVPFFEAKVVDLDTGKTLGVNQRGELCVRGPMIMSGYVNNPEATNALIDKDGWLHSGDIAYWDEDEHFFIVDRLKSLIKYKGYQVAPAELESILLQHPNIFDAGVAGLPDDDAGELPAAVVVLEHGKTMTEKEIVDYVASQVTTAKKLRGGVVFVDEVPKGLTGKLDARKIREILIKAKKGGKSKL
#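 Purified P. pyralis luciferase, 10 nM final, with Km-level 10 uM D-luciferin and 10 uM ATP in 50 mM Tris acetate pH 7.5, 10 mM Mg acetate, 0.01% Tween-20, 0.05% BSA; 6-point qHTS titration about 60 µM downward; luminescence read.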
# Rab9 promoter act – activates the Rab9 promoter; Huh7 Rab9 promoter-luciferase reporter, luminescence, 24 h; hit rate 2.8% among 320,000; Potency, µM (series often up to 9.22 µM), without a hit: at the top dose activation, negative = inhibition, most hits filed as activators; further: % of control where 0% means no effect; nearly all actives have a fitted effect of over 60% in size
#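 Huh7 reporter line, Rab9 promoter upstream of luciferase. Compound exposure 24 h at 37 °C in reduced-serum medium with 10% FBS. Read-out: luminescence.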
# ELG1 genotox – inducers of genotoxicity in HEK293T ELG1-luciferase cells. AID 504466. HEK293T ELG1-luciferase reporter, luminescence, 16 h. Potency, µM (titrated, usually from 46 µM), inactives show at the highest dose activity change, positive = activation, hits mostly activators. hit rate 1.3% among 330,000; further: % of control where 0% means no effect; nearly all actives have a fitted effect of over 60% in size
#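 HEK293T cells expressing luciferase-tagged ELG1 were treated with compound or DMSO for 16 hr at 37°C. Luciferase activity was then read after 30 min with ONE-Glo at room temperature; rising signal flags genetic stress.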
# NPC1 prom act – NPC1 promoter activation; Huh7 NPC1 promoter luciferase reporter, 24 h; Potency, µM (highest dose often 9.22 µM), without a hit: at the top dose activation, hits mostly activators; hit rate 2.4% among 320,000; further: % of control where 0% means no effect; nearly all actives have a fitted effect of over 60% in size
#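 Luciferase expression driven by the NPC1 promoter was measured in stably transfected Huh7 cells after a 24 h compound incubation, using a luciferase reagent and a luminescence read.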
# * marks the source's active call; other numbers are inactive results; u = inconclusive; x = no result given; [ ] = dose if it differs, or a comment. Compounds with a hit are over-represented: about 9.3% of the library has one in this group of screens. The call rests on the fitted dose curve; in most records, active means well fitted curve in the direction sought with a large enough effect; inconclusive means small, poorly fitted or top-dose-only effect, or another doubt; inactive means no such curve, though single readings can be large; an effect the other way counts as inactive or inconclusive. Potency means the concentration at half of the fitted maximal effect.
SMILES,ELG1 DNA repair,SMN2 splice up,FLuc modulator,Rab9 promoter act,ELG1 genotox,NPC1 prom act
Cc1c(N=C2C=CC(=O)c3ccccc32)c(=O)n(-c2ccccc2)n1C,20.6µM*,-17.7%,u,-12.2%,-4.3%,-19.1%
COc1ccc(C(=O)C[n+]2ccc(N(C)C)cc2)cc1,0.0%,x,-0.5%,-21.6%,-10.8%,-13.8%
CCCCN(C)C(=O)CN1C(=O)CCn2nc(-c3cn(C)c4ccccc34)cc21,x,x,-10.9%,x,x,x
Cc1oc2cc3oc(=O)c(CC(=O)O)c(C)c3cc2c1-c1ccccc1,9.9%,x,-19.5%,-1.8%,4.1%,0.5%
CCNS(=O)(=O)c1ccc(CCC(=O)N2CCN(Cc3ccccc3)CC2)cc1,-14.9%,x,3.9%,5.0%,-5.7%,-4.3%
COc1ccc(C(=O)N(C)C2CCCCC2)cc1S(=O)(=O)N1CCOCC1,3.5%,x,3.4%,1.9%,-0.1%,-0.5%
O=C(CCCSc1ccc(Cl)cc1)Nc1cc(S(=O)(=O)N2CCOCC2)ccc1O,-27.2%,x,u,2.6%,-2.4%,-0.8%
COc1ccc(-c2nc3cc([N+](=O)[O-])ccc3o2)cc1,u,x,0.477µM*,1.58µM*,u,2.51µM*
COC(=O)C1(CC2CC(c3cccc(Br)c3)=NO2)CCN(C(=O)OC(C)(C)C)CC1 (stereo unspecified),u,x,-5.7%,-1.5%,-2.3%,0.3%
O=C(CN1CCN(C(c2ccccc2)c2ccccc2)CC1)Nc1ccc(N2CCOCC2)cc1,-0.7%,12.6µM*,-1.8%,-4.6%,-1.5%,-1.3%
COc1ccc(OC)c(-c2noc(CSc3nnc(-c4ccccc4)n3-c3ccccc3)n2)c1,x,1.1%,-4.8%,x,x,x
C=CCn1c(C)cc(C(=O)COC(=O)c2ccc3c(c2)NC(=O)CS3)c1C,u,20.6%,16.9µM*,2.2%,-0.4%,5.2%
CSc1nsc(SCC(=O)Nc2ccccc2F)n1,u,x,3.9%,13.2%,24.8%,19.6%
Nc1cccc2cc(-c3ccccc3)oc12,u,x,4.78µM*,u,u,3.98µM*
CC(C)c1nnc(NC(=O)CSc2nnc(NC(=O)c3c(F)cccc3F)s2)s1,u,28.3%,8.49µM*,27.5%,16.1%,18.4%
CC(C)(C)c1ccc(-c2nc(-c3ccncc3)no2)cc1,u,17.2%,0.953µM*,0.447µM*,u,0.398µM*
O=C(CCc1ccc(S(=O)(=O)NCCc2ccccc2)cc1)N1CCN(Cc2ccc3c(c2)OCO3)CC1,23.1µM*,-21.8%,2.1%,-9.3%,-18.8%,-0.7%
Cc1cc(/C=C(/C#N)c2nc3ccccc3[nH]2)c(C)n1-c1cccc([N+](=O)[O-])c1,14.6µM*,-17.5%,5.36µM*,5.3%,-1.0%,9.9%
COc1ccc(OCCCC(=O)Nc2cc(S(=O)(=O)N3CCCCC3)ccc2C)cc1,u,x,x,-0.5%,-3.0%,3.9%
O=C(Nc1ccc(F)cc1)c1ncn(-c2ccccc2)n1,x,14.1µM*,10.7µM*,x,x,x
CN(C)c1ccc(-c2ccccc2)nn1,u,15.8µM*,10.7µM*,1.58µM*,8.2µM*,1.58µM*
CNC(=O)c1ccc(-c2ccccc2)s1,u,6.6%,13.5µM*,u,u,u
CS(=O)(=O)N1CCN=C1SCc1ccc([N+](=O)[O-])cc1,-18.3%,-10.4%,2.4%,-10.4%,-6.8%,-2.9%
O=C(N/N=C/c1ccccn1)c1ccco1,20.0%,1.4%,u,1.6%,6.3%,4.8%
O=[N+]([O-])c1ccc(N/N=C/c2cccnc2)cc1,18.5%,x,u,-13.2%,-6.8%,5.9%
SMILES,ELG1 DNA repair,SMN2 splice up,FLuc modulator,Rab9 promoter act,ELG1 genotox,NPC1 prom act
CC1(C)C2CC=C(/C=N/NC(=O)c3ccccc3O)C1C2 (stereo unspecified),1.8%,-15.3%,7.57µM*,-2.8%,-0.4%,-0.7%
CCOC(=O)N/N=C/C(Cl)=C/c1ccccc1,u,u,16.9µM*,u,u,u
Cc1cc(C(=O)Nc2ccc3c(c2)OCO3)cs1,u,12.6µM*,4.78µM*,1.26µM*,7.31µM*,1.78µM*
COc1ccc(C(=O)Nc2ccccc2C(=O)Nc2cccnc2)cc1,u,x,4.26µM*,25.7%,u,29.5%
COc1ccc(-c2[nH]c(-c3ccc(F)cc3)nc2SCC(=O)NCc2ccco2)cc1OC,18.4µM*,-5.3%,4.0%,-15.2%,-5.4%,0.9%
O=C(COc1ccccc1)NC1=NCCS1,u,-27.8%,7.57µM*,-1.6%,14.6µM*,-4.6%
CCc1ccc2c(c1)c(=O)c(S(=O)(=O)c1ccccc1)cn2CC(=O)Nc1ccc(OC)cc1,x,1.2%,-1.9%,x,x,x
O=C(N[C@H]1CC1c1ccccc1)c1ccc([N+](=O)[O-])cc1 (stereo partly specified),u,x,5.36µM*,0.708µM*,u,1.12µM*
CCCOc1cc(N(CC)CC)ccc1/C=C(/C#N)c1nc2ccc(C)cc2[nH]1,4.61µM*,x,-9.0%,-0.4%,-6.6%,-9.6%
COc1ccc(-c2ccc(-c3noc(-c4ccc(OC)c(OC)c4)n3)c(OC)n2)cc1,1.4%,-21.1%,0.2%,3.3%,0.3%,-1.7%
CCn1c(COc2ccc(Cl)cc2)nnc1SCc1nc2ccccc2[nH]1,u,-52.9%,-0.7%,-2.9%,-12.5%,-3.7%
COc1ccc(CN(C(=O)c2ccc(C)cc2)c2cccc(N)c2)cc1,-3.9%,x,-7.2%,0.6%,-3.2%,-4.1%
Cn1nccc1NC(=O)CSCC(=O)O,u,x,-0.6%,-4.1%,1.8%,1.8%
CC1(C)Cc2c(sc3c2c(=O)n(Cc2ccccc2)c2nncn32)CO1,3.2%,-10.6%,0.9%,-2.2%,-0.1%,-3.7%
O=[N+]([O-])c1ccc(CSc2ccc(-c3ccccn3)nn2)cc1,1.3%,-7.0%,-1.7%,11.1%,2.8%,1.5%
